Here are results for 101 molecules from PubChem BioAssay AID1745848 (National Center for Advancing Translational Sciences (NCATS), 2022).

Where “and” joins values, the source holds several entries; their conditions need not be identical. Equal values may be shown once. Hit rate of the full screen: of about 2,100 compounds, about 940 (45%) were called active. Not shown: some 48% with an inconclusive outcome. Calls follow the shape of the dose curve; as a rule, active = well fitted inhibition curve with a large enough effect; inconclusive = small, poorly fitted or top-dose-only effect; inactive = no such curve, though single readings can be large or run the other way. So high a share suggests a set chosen from earlier hits. This is one part of the list.
Potency is read from the fitted curve at half-maximal effect.

The nature of this test: Confirmatory qHTS for Inhibitors of ATXN expression. Also: nearly all actives have a fitted effect of over 65% in size. To be noted: ATXN2-luciferase reporter cells, luminescence, 24 h; series mostly up to 11.5 µM. The essentials: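 Cells carrying ATXN2-luciferase reporter exposed 24 h at 37 C to compound. Viability then read by CellTiter-Fluor (25 uM GF-AFC, 30 min), followed by SteadyGlo luminescence; medium-only wells set 100% inhibition.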
On the technique in general: In qHTS, concentration-response curves come from the screen itself.
Consider `O=C(N/N=C/c1cc(Cl)ccc1O)c1ccccc1Br`, for which the Potency is 3.98 µM (active). The value for `CNc1nc2c(N)ncnc2n1[C@H]1O[C@@H](CO)[C@H](O)[C@@H]1O` was 2.82 µM (active); that for `CCc1ccc(-c2csc(NC(=O)C3CC(=O)N(c4ccc5c(c4)OCCO5)C3)n2)cc1` (stereo unspecified) was 11.2 µM (active). For `Cc1ccc2nc(NC(=O)CSCC(=O)OCC(=O)c3ccc(Br)cc3)sc2c1` the value was 3.55 µM (active); for `COc1ccc(C(=O)Nn2c(SCC(=O)c3ccccc3)nc3ccccc3c2=O)cc1`, 15.8 µM (active).

As to `Cc1cc(N/N=C/c2ccc(O)cc2O)nc(-n2nc(C)cc2C)n1`, the Potency was 5.01 µM (active). Turning to `CCOC(=O)[C@H]1[C@H]2COc3ccc(OC)cc3[C@@H]2N2C(=O)c3cc(OC)c(OC)cc3NC(=O)[C@@]12C`, the Potency entry was “inactive”. The value for `O=C(O)CCn1cc(/C=C/C(=O)c2ccc(Cl)cc2)c(-c2ccc(Br)cc2)n1` was 25.1 µM (active); that for `CCCC(=O)NC(c1ccc(Cl)cc1)c1ccc2cccnc2c1O` (stereo unspecified) was 1.58 µM (active); that for `COc1cc(NC(=O)N2CCc3nc(Nc4cc(Cl)cc(Cl)c4)ncc3C2)cc(OC)c1OC` was 3.98 µM (active). For `CC(CCc1ccccc1)NC(=O)c1ccc(C(=O)NC(C)CCc2ccccc2)cc1` (stereo unspecified) the value was 1.58 µM (active); for `CCN(CC)CCNC(=O)C1CCN(S(=O)(=O)c2c(C)noc2/C=C/c2ccccc2F)CC1`, 3.16 µM (active); for `CCOC(=O)c1ccc(NC(=O)C2CCCN(S(=O)(=O)c3ccc(F)cc3)C2)cc1` (stereo unspecified), 28.2 µM (active).

Take `COc1cccc(/C=N/NC(=O)c2c(-c3ccccc3)noc2C)c1O`: the Potency was 0.708 µM (active).

Take `Cc1cccc(NC(=O)CCC(=O)N/N=C/c2ccc(O)cc2O)c1`: the Potency was 3.16 µM (active). For `CCCC(NCC(O)COc1ccc(-c2ccccc2)cc1)c1ccccc1` (stereo unspecified) the value was 25.1 µM (active); for `COc1cccc(-c2ccc(NC(=O)C3CCCN(Cc4cnn(C(C)C)c4)C3)cc2)c1` (stereo unspecified), 3.16 µM (active).

Consider `N/C(=C\C(=O)c1cc(Cl)ccc1O)C(Cl)(Cl)Cl`, for which the Potency is 3.16 µM (active). For `Cc1ccc(Nc2c(-c3ccccn3)nc3cc(C)ccn23)cc1` the value was 3.55 µM (active); for `CCCCC(=O)OCC(=O)C1(O)Cc2c(O)c3c(c(O)c2C(OC2CC(NC(=O)C(F)(F)F)C(O)C(C)O2)C1)C(=O)c1c(OC)cccc1C3=O` (stereo unspecified), 2.51 µM (active). As to `O=C(CSCc1ccc(Cl)cc1)Nc1cc([N+](=O)[O-])ccc1O`, the Potency result was “inactive”.

Regarding `Cc1sc2ncnc(NCC(O)c3ccc([N+](=O)[O-])cc3)c2c1C` (stereo unspecified), the Potency is 3.16 µM (active). The value for `CC(=O)Oc1ccc(Nc2ccccc2)cc1` was “inactive”; that for `COc1cccc2c1C(CO)N1C(C#N)C3CC(C(=O)O)C(C1C2)N3C` (stereo unspecified) was 0.282 µM (active). For `CCOC(=O)Cn1cc(C(=O)c2ccco2)c2ccccc21` the value was “inactive”; for `OCCN1CCN(C2CCC(c3ccc(F)cc3)c3ccc(F)cc32)CC1` (stereo unspecified), 25.1 µM (active).

Turning to `O=c1[nH]c(=O)n(C2C[C@H](O)[C@@H](CO)O2)cc1C(F)(F)F` (stereo partly specified), the Potency was 1.26 µM (active).

Take `O=C(CNC(=O)c1ccccc1Br)N/N=C/c1ccccc1O`: the Potency was 15.8 µM (active).

With `COc1ccc(-c2cc(C3CCN(c4ccc(C(C)=O)cc4[N+](=O)[O-])CC3)[nH]n2)cc1`, the Potency was 15.8 µM (active). The value for `O=C(Nc1nnc(-c2ccc(F)cc2)o1)c1cc(Cl)sc1Cl` was 15.8 µM (active); that for `NC(Cc1ccc(C(F)(F)F)cc1)c1csc(Nc2nccc(C(F)(F)F)n2)n1` (stereo unspecified) was 3.55 µM (active).

With `Cc1ccc(-c2noc(CCCC(=O)NC3CCCC3)n2)cc1`, the Potency is 7.94 µM (active). On to `O=C(/C=C\c1ccco1)Nc1nc(-c2ccc3ccccc3c2)cs1`, for which the Potency result was “inactive”. The value for `CCOC(=O)N1CCN(Cc2cc(Cl)c3cccnc3c2O)CC1` was 1.58 µM (active); that for `CC[C@]12c3[nH]c4ccc(Cl)cc4c3CCN1C(=O)[C@@H](CC(=O)NCC13CC4CC(CC(C4)C1)C3)C[C@@H]2C(=O)N1CCN(C(=O)C2CC2)CC1` was 28.2 µM (active); that for `O=C(N/N=C/c1ccc([N+](=O)[O-])s1)c1ccccc1` was 12.6 µM (active). For `CC(SC(C)C(=O)NN=Cc1cccc(Cl)c1)C(=O)NN=Cc1cccc(Cl)c1` (stereo unspecified) the value was “inactive”. Take `Cc1c(N/N=C(\C#N)C(=O)c2ccc(Cl)cc2)c(=O)n(-c2ccccc2)n1C`: the Potency is 1.12 µM (active).

As to `CCOc1ccc(S(=O)(=O)NCCC(=O)N2CC=C(c3ccccc3)CC2)cc1`, the Potency was 12.6 µM (active).

On to `CCCCC(=O)NC(c1ccccc1)c1ccc2cccnc2c1O` (stereo unspecified), for which the Potency is 2.82 µM (active). The value for `CCOc1cc(/C=C2\SC(=N)N(c3nccs3)C2=O)ccc1OCCN1CCOCC1` was 14.1 µM (active); that for `COc1ccc(NS(=O)(=O)c2ccc(C(=O)Nc3c(C)n(C)n(-c4ccccc4)c3=O)cc2)cc1` was “inactive”. For `Cc1ccc(-c2nc3ccc(Cl)cn3c2CC(C)(C)C)cc1` the value was “inactive”.

Turning to `CCOc1ccc(CN(C)c2nc(-c3cccnc3)nc3ccccc23)cc1OC`, the Potency is 25.1 µM (active). With `O=C(CN1C(=O)c2ccccc2S1(=O)=O)Nc1ncc(Cl)cc1Cl`, the Potency was 2.82 µM (active). The value for `Cc1ccc(O)c(CNCCNCc2cc(C)ccc2O)c1` was 14.1 µM (active); that for `CC(C)C(=O)NC(c1ccccc1)c1cc([N+](=O)[O-])c2cccnc2c1O` (stereo unspecified) was 10 µM (active).

On to `O=C(N/N=C/c1cc(Br)ccc1OC(=O)c1ccc(Br)cc1)c1ccncc1`, for which the Potency was 2.82 µM (active). The value for `CO[C@@]12[C@@H]3N[C@@H]3CN1C1=C(C(=O)C(N)=C(C)C1=O)[C@@H]2COC(N)=O` was “inactive”; that for `Cc1nc(SC2CC(=O)N(c3ccccc3)C2=O)n[nH]1` (stereo unspecified) was “inactive”. For `COc1ccc(N=Cc2cc3c(cc2O)OC(N)=C(C#N)C3c2ccccc2)cc1` (stereo unspecified) the value was “inactive”; for `CCOC(=O)c1c(NC(=O)CSc2nnnn2-c2ccccc2)sc2c1CC(C)(C)NC2(C)C`, 3.55 µM (active).

Turning to `CCn1c2ccccc2c2cc(/C=N/NC(=O)c3ccc(O)cc3)ccc21`, the Potency was 2.24 µM (active). The value for `Cc1cccc(NC2=Nc3ccccc3N3C2=Nc2c(c(C)nn2-c2ccccc2)C3c2ccc(O)c(O)c2)c1` (stereo unspecified) was 3.55 µM (active); that for `c1ccc(-c2cccc(-c3ccccn3)n2)nc1` was 0.112 µM (active); that for `CN(C)S(=O)(=O)c1cccc(N2C(=O)CC3(CCCCC3)CC2=O)c1` was “inactive”.

On to `C=CCn1c(COc2ccccc2)nnc1SC(C)C(=O)N/N=C/c1cc(Cl)ccc1O` (stereo unspecified), for which the Potency is 3.98 µM (active).

In the case of `O=c1c2ccc(Cl)cc2nc(-c2cccc(C(F)(F)F)c2)n1O`, the Potency was 2.51 µM (active). For `O=C(Cn1nc2ccccc2n1)N/N=C/c1cc([N+](=O)[O-])ccc1O` the value was 3.16 µM (active); for `Cc1ccn2c(Nc3ccccc3)c(-c3ccccn3)nc2c1`, 0.708 µM (active); for `CCn1c2ccccc2c2cc(/C=N/NC(=O)c3ccccc3)ccc21`, 3.16 µM (active). For `O=C(COc1nsnc1N1CCOCC1)N/N=C/c1ccccc1O` the value was 14.1 µM (active); for `COC(=O)c1ccc(N2CCOCC2)c(NC(=O)Nc2cccc(OC)c2)c1`, “inactive”; for `Cc1cc(C)nc(/N=C(\N)Nc2ccc(C(C)C)cc2)n1`, 2.24 µM (active). The value for `CCCCC(=O)NC(c1ccc(Cl)cc1Cl)c1ccc2cccnc2c1O` (stereo unspecified) was 0.708 µM (active); that for `Cc1ccc(Nc2c(-c3ccccn3)nc3cccc(C)n23)cc1` was 3.16 µM (active); that for `CCCCOc1ccc(CSC(=N)N)cc1Cl` was 25.1 µM (active). On to `CCC(C)N1C(=O)S/C(=C/c2ccc(Sc3nc4ccccc4[nH]3)o2)C1=O` (stereo unspecified), for which the Potency was 11.2 µM (active).

Consider `CC(C)CC(NC(=O)c1ccc(Cl)cc1)C(=O)OCC(=O)c1ccc2c(c1)NC(=O)CO2` (stereo unspecified), for which the Potency is 28.2 µM (active). For `COc1ccc2c(-c3ccc(S(N)(=O)=O)cc3)c(-c3ccc(S(C)(=O)=O)cc3)sc2c1` the value was 28.2 µM (active); for `C=CCc1ccccc1OCC(=O)N/N=C/c1ccc(OC(C)=O)cc1OC(C)=O`, 15.8 µM (active).

Regarding `COc1ccc(Cc2[nH]n3c(=O)cc(C(C)C)nc3c2-c2ccccc2)cc1`, the Potency is 8.91 µM (active). The value for `O=C(N/N=C/c1ccc(O)cc1O)c1ccc(CN2C(=O)c3cccc4cccc2c34)cc1` was 2 µM (active); that for `COc1ccc(-c2oc3c(OC)c(OC)c(OC)c(O)c3c(=O)c2OC)cc1OC` was 10 µM (active).

For `COc1cc(Br)cc(/C=N/NC(=O)Cc2ccc(C(F)(F)F)cc2[N+](=O)[O-])c1O`, the Potency is 10 µM (active).

For `Cc1ccc2c(Cl)cc(Cl)c(O)c2n1`, the Potency was 5.62 µM (active). For `CN(C)CCNc1ccc2ncn3c4ccc(O)cc4c(=O)c1c23` the value was 1 µM (active). `CCOC(=O)c1ccc(NC(=O)c2nc[nH]c2C(=O)N[C@H](C)c2ccccc2)cc1`: the Potency result was “inactive”. With `COc1ccc(-c2cc(NC=O)c3ncc(-c4cccc(C(=O)NCCN(C)C)c4)n3c2)cc1`, the Potency entry is “inactive”. Regarding `O=C(N/N=C/c1cc([N+](=O)[O-])ccc1O)c1cccc2cc[nH]c12`, the Potency is 3.16 µM (active). The value for `CNc1ccc(Br)cc(C(=O)/C=C/c2ccc3c(c2)OCO3)c1=O` was “inactive”; that for `Cc1ccc(N=Nc2ccc(O)c3ncccc23)cc1` was 3.16 µM (active); that for `O=C(CNC(=O)c1cccc(F)c1)N/N=C/c1cc(Br)ccc1OC(=O)/C=C/c1ccco1` was 7.94 µM (active). The value for `Cc1ccc(-c2cc(C(=O)NCCCN3CCOCC3)no2)cc1` was 7.94 µM (active); that for `Oc1ccc(Cc2ccccc2)c2cccnc12` was 10 µM (active). On to `Nc1ncn([C@@H]2O[C@H](CO)[C@@H](O)[C@H]2O)c(=O)n1`, for which the Potency is 3.98 µM (active). For `COc1ccc(/C=C2\SC(=S)N(CCCC(=O)Nc3ccccn3)C2=O)cc1OC` the value was 14.1 µM (active); for `Cc1ccc2nc(NNC(=O)c3ccc(S(=O)(=O)N4CCc5ccccc5C4)cc3)sc2c1`, 2.51 µM (active). Take `Cc1[nH]n2c(=O)cc(C(C)(C)C)nc2c1-c1ccccc1`: the Potency is 7.08 µM (active). On to `O=C(Nc1nnc(C2CC2)o1)c1ccc(S(=O)(=O)N2CCCc3ccccc32)cc1`, for which the Potency is 7.08 µM (active). The value for `O=C(/C=C\c1ccccc1)NCC(=O)N/N=C/c1ccc(O)cc1O` was 15.8 µM (active). The value for `CCOc1ccccc1C(=O)Nc1ccc2nc(N3CCN(c4ncccn4)CC3)cc(C)c2c1` was 7.94 µM (active).

With `Cc1cc(OCc2nc(N)nc(N)c2-c2ccc(Cl)c(Cl)c2)ccc1[N+](=O)[O-]`, the Potency was 2.51 µM (active). The value for `COc1cccc(CNc2nc(NCc3ccccc3)nc3ccsc23)c1` was 15.8 µM (active). For `O=C(N/N=C/c1cc([N+](=O)[O-])ccc1O)c1ccc(COc2ccc3c(c2)CCC3)o1` the value was 3.55 µM (active); for `Cc1ccc2c(c1)C1CN(C)CCC1N2C(=S)NC(=O)c1ccc(Br)cc1` (stereo unspecified), “inactive”; for `C/C(=C\C(=O)c1ccc(Br)cc1)NNC(=O)c1ccc(O)cc1`, 14.1 µM (active). For the molecule `C[n+]1c2cc(N)ccc2cc2ccc(N)cc21`, the Potency is 4.47 µM (active) and 3.55 µM (active). For `Cc1ccc(N2CC(C(=O)Nc3nccs3)CC2=O)cc1Cl` (stereo unspecified) the value was 2.24 µM (active). As to `O=C(CNC(=O)c1ccc(F)cc1)N/N=C/c1cc(Br)ccc1OC(=O)/C=C/c1ccco1`, the Potency was 15.8 µM (active). For `COc1cccc(CNc2nc3cc(-c4ccc(C(=O)N5CCN(C)CC5)cc4)sc3c(=O)n2C)c1` the value was 28.2 µM (active).
